High-throughput results (PubChem)
Shown are actives, neighbours in structure and some others; about 2.3% of the full set was active somewhere.
MsrA act: bovine MsrA enzyme activators, primary screen, biochemical, absorbance, HTS. Methionine sulfoxide reductase A (Bos taurus). purified bovine MsrA, absorbance read-out. activation, % at 10.6 µM. AID 602163, 2012. actives 0.3% (n = 360,000); in the data active = activation above about 7.5%
ZTA counter: counter-screen for EBNA-1 inhibitors: inhibitors of Epstein-Barr virus ZTA; P03206; ZTA-DNA binding, fluorescence polarization; inhibition, % at 11 µM; actives 0.15% (n = 320,000); in the data active = inhibition above about 33%
PP1 inh: PP1-alpha phosphatase inhibitors, primary screen, counter-screen for PP5 inhibitor project, biochemical, fluorescence, OMFP substrate, single point | Serine/threonine-protein phosphatase PP1-alpha catalytic subunit (Homo sapiens), P62136 | purified PP1alpha | inhibition, % at 6.7 µM | actives 0.9% (n = 320,000) | AID 2235, 2010;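 active = inhibition above the mean inhibition of all tested compounds plus 3 SD, computed separately for each screening campaign, cut at about 15% in these data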
EBNA-1 inh: EBNA-1 DNA-binding inhibitors, primary screen, biochemical, fluorescence polarization; inhibition, % at 14.8 µM; actives 0.34% (n = 300,000); AID 1950, 2009; in the data active = inhibition above about 28%
PP5 inh: PP5 phosphatase inhibitors, primary screen, biochemical, fluorescence | inhibition, % at 6.7 µM | actives 0.18% (n = 320,000) | purified PP5c, OMFP substrate fluorescence | Serine/threonine-protein phosphatase 5 (Homo sapiens), P53041;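 active = inhibition above the campaign's mean inhibition across all tested compounds plus 3 SD, cut at about 9.5% in these data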
Target sequence (P53041 whole entry, looked up): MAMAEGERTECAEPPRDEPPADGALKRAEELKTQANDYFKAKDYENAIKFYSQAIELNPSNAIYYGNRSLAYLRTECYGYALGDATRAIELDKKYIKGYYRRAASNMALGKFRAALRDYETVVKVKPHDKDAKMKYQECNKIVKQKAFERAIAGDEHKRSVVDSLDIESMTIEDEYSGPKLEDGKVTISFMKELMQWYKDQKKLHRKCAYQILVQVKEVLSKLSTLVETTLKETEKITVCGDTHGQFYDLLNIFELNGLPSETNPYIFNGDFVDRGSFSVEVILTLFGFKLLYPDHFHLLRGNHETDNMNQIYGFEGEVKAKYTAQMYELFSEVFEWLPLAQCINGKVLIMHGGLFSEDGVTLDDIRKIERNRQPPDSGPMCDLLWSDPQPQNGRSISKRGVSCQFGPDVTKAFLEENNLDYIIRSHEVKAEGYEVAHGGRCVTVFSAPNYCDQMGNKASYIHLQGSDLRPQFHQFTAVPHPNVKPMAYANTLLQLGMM
MsrA inh: bovine MsrA enzyme inhibitors, primary screen, biochemical, absorbance, HTS | Methionine sulfoxide reductase A (Bos taurus) | purified bovine MsrA, absorbance read-out | inhibition, % at 15.5 µM | actives 0.75% (n = 360,000); in the data active = inhibition above about 4.5%
PP1 confirm: PP1 phosphatase inhibitors, confirmation, biochemical, fluorescence, OMFP substrate, triplicate. shares compounds with PP1 inh. purified PP1alpha. inhibition, % at 6.7 µM. actives 52% (n = 1,900). AID 2358, 2010;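 active = mean PP1 inhibition above a set limit taken from the earlier primary screen, cut at about 15% in these data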
PP5 inh counter: PP5 phosphatase inhibition by PP1 hits, confirmation, counter-screen for PP1 inhibitor project, biochemical, fluorescence, triplicate; shares compounds with PP1 inh; purified PP5c, OMFP fluorescence; inhibition, % at 6.7 µM; actives 4% (n = 1,900);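 active = mean PP5 inhibition over triplicate wells above about 9.5% taken from the earlier PP1 screen, limit read from the data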
Numbers stand for hits; - = inactive; . = no result given.

SMILES	MsrA act	ZTA counter	PP1 inh	EBNA-1 inh	PP5 inh	MsrA inh	PP1 confirm	PP5 inh counter
CC1(C)Cc2c(C#N)c(N3CCN(C(=O)c4ccco4)CC3)nc(-c3ccco3)c2CS1	-	-	19	-	-	-	-	-
Cn1cccc1C(=O)Nc1nc(-c2ccccn2)cs1	-	-	32.5	-	-	-	41.4	-
Cc1ccc(C(NC(=O)C(C)C)c2cc([N+](=O)[O-])c3cccnc3c2O)cc1 (configuration not stated)	-	-	26	-	-	-	20	-
O=C(N/N=C/c1cccc([N+](=O)[O-])c1)c1ccc2nc[nH]c2c1	-	-	-	-	-	-	.	.
CCN(CC)C(=O)CSc1ncnc2c(-c3cccs3)nsc12	-	-	25.4	-	-	-	-	-
CC(Sc1nnc(Nc2ccccc2)s1)C(=O)Nc1nc(-c2ccccc2)cs1 (configuration not stated)	-	-	-	-	-	-	.	.
O=C(CSC(=S)N1CCN(c2ccccc2)CC1)Nc1nc(-c2ccccc2)c(-c2ccccc2)o1	-	-	-	-	-	-	.	.
O=C(O)c1ccccc1N/N=C/c1cc(Br)cc(Br)c1O	-	-	22.8	-	-	-	-	-
COc1ccc(-c2sc3ccc(OC)cc3c2C#Cc2cncn2C)cc1	-	.	.	.	.	-	.	.
COc1ccc(Nc2nc3ccccc3nc2NS(=O)(=O)c2cccs2)cc1	-	-	-	-	-	-	.	.
CCCCN(C)S(=O)(=O)c1ccc(C(=O)Nc2nnc(CSC)o2)cc1	-	-	24	-	-	-	23	-
COC(=O)c1cc2ccsc2n1CC(=O)N(C)c1ccccc1	-	-	-	-	-	-	.	.
COc1ccc(CCN(Cc2cc3ccc(C)cc3n3nnnc23)C(C)=O)cc1OC	-	-	-	-	-	-	.	.
CCOC(=O)c1ccc(-c2cc(C)no2)[nH]1	-	-	-	-	-	-	.	.
CN(CC1CCOCC1)C(=O)CC1C(=O)NCCN1Cc1ccc(F)c(F)c1 (configuration not stated)	-	-	-	-	-	-	.	.
c1ccc(Cn2nnc(CNc3ccccc3)c2-c2c(CNc3ccccc3)nnn2Cc2ccccc2)cc1	-	-	22.8	-	-	.	-	-
CCN1CCN(S(=O)(=O)c2ccc(Cl)c(C(=O)Nc3ccccc3N3CCCCC3)c2)CC1	-	-	22.8	-	-	-	-	-
CN(Cc1cn[nH]c1-c1cc2ccccc2o1)CC1CCOCC1	-	-	-	-	-	-	.	.
Cc1nn(-c2ccc(Cl)cc2)c(Cl)c1/C=N/NC(=O)c1ccc(NS(=O)(=O)c2cccs2)cc1	-	-	18.7	-	-	-	-	-
Cc1cccc(Nc2nc(NCc3ccco3)c3ccccc3n2)c1	-	-	25	-	10	-	-	-
COCC(=O)Nc1cc(C)cn(Cc2ccccc2Cl)c1=O	-	-	-	-	-	-	.	.
O=C(O)c1cc(-c2ccccc2)n(-c2ccc(F)cc2)n1	-	-	29	-	-	-	18	-
Cn1cccc1-c1nc2ccccc2[nH]1	-	-	-	-	-	-	.	.
O=C(Nc1nc2n(n1)C(c1ccc(Cl)cc1)CC(c1ccc(Cl)cc1)N2)c1ccco1 (configuration not stated)	.	-	22.8	-	-	-	16.1	-
O=C(CN1CCCN(Cc2ccc(F)cc2Cl)C1=O)NC1CCCCCC1	-	-	43	-	-	-	-	-
CC(C)CCOC(=O)C1C(c2ccccc2)C(C(=O)O)C1c1ccccc1 (configuration not stated)	-	-	-	-	-	-	.	.
CCN1/C(=C/C=C/c2sc3ccccc3[n+]2CC)Sc2ccccc21	-	-	18	-	-	.	-	-
